In PubChem BioAssay (Tox21):
Results filed as inconclusive are left out. Calls of active or inactive are those of the source. Unless noted, calls follow the shape of the dose curve; as a rule, active = well fitted curve in the direction sought with a large enough effect in the repeat runs; inconclusive = weak or mixed curves; inactive = no such curve, though single readings can be large; an effect the other way counts as inactive or inconclusive.

Tests used:
[1] = qHTS assay to identify small molecule agonists of the hypoxia (HIF-1) signaling pathway - cell viability counter screen (AID 1224844; calls by dose curve; also: nearly all actives have a fitted effect of over 50% in size)
Outline: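 Cytotoxicity measured by CellTiter-Glo ATP luminescence in the wells also read for beta-lactamase signal. Cells were HRE-bla ME-180 (2,000/well, 0.5% dialyzed FBS), exposed to compounds for 17 h at 37C.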

[2] = qHTS assay to identify small molecule agonists of H2AX (AID 1224845; active = well fitted activation curve with a large enough effect in the signal ratio in the repeat runs, not every such curve was filed as active; the % refers to the signal ratio)
Outline: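 Wild-type CHO-K1 cells plated overnight, then exposed 3 hr at 37C to compounds at 15 concentrations (0.76% DMSO). Lysed, then HTRF anti-pH2AX(S139)-cryptate/anti-H2AX-d2 detection after 24 hr at room temperature; emissions 665 and 620 nm.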

[3] = qHTS assay to identify small molecule agonists of the hypoxia (HIF-1) signaling pathway (AID 1224846; active = well fitted activation curve with a large enough effect in the signal ratio in the repeat runs, not every such curve was filed as active; the % refers to the signal ratio)
Outline: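 Compounds added to ME-180 cells carrying hypoxia-response-element beta-lactamase reporter (0.5% dialyzed FBS, 5 h preplating), 17 h at 37C; agonist activity detected by CCF4-AM B/G FRET read-out.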

[4] = qHTS assay to identify small molecule agonists of H2AX - cell viability counter screen (AID 1224847; calls by dose curve; also: top concentration of the series differs between compounds; nearly all actives have a fitted effect of over 30% in size)
Outline: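 CHO-K1 wt, 1000 cells/well, o/n 37C; cpds 15 conc, 3 h 37C, 0.76% DMSO; CellTiter-Glo, 30 min RT, luminescence.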

[5] = qHTS assay to identify small molecule agonists of the estrogen related receptor (ERR) signaling pathway from Tox21 library (AID 1224849; calls by dose curve; also: nearly all actives have a fitted effect of over 15% in size); conditions: ERR reporter cell line, ONE-Glo luciferase, 18 h; at 92.4 µM (top of the series) unless noted
Outline: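 Luminescent agonist read-out (One-Glo, 30-minute room-temperature incubation) following 18-hour compound treatment at 37 C of the ERR cell line, which had been plated 6 hours before dosing.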

[6] = qHTS RealTime-Glo MT Cell Viability Assay in HepG2 cells - 24 hour (AID 1224867); also: nearly all actives have a fitted effect of over 50% in size
Outline: (§1)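 Real-time, nonlytic viability: 600 HepG2 cells/well mixed with NanoLuc enzyme plus prosubstrate; 5 h settle, compound (DMSO) added by pintool; luminescence monitored over 40 h at 37 C.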

[7] = qHTS RealTime-Glo MT Cell Viability Assay in HEK293 cells - 32 hour (AID 1224868); also: top concentration of the series differs between compounds; nearly all actives have a fitted effect of over 50% in size
Outline: (§2)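 Cells + reagent dispensed (600 cells/well, HEK293) → 5 h at 37 C/5% CO2 → 23 nL compound in DMSO pinned → 40 h at 37 C → luminescence read at 0, 8, 16, 24, 32, 40 h.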

[8] = A CellTox Green Cytotoxicity Assay to monitor cytotoxicity in HEK293 cells - 0 hour (AID 1224869); also: nearly all actives have a fitted effect of over 50% in size
Outline: (§3)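 Fluorescence from a DNA-binding dye excluded by viable cells was measured repeatedly in the same HEK293 wells (600 cells/well) during continuous compound exposure at 37 C. Each assay gives one read point: 0, 8, 16, 24, 32 or 40 h.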

[9] = qHTS RealTime-Glo MT Cell Viability Assay in HepG2 cells - 40 hour (AID 1224870); also: nearly all actives have a fitted effect of over 50% in size
Outline: (§4)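 HepG2 cells mixed with RealTime-Glo MT reagents (NanoLuc plus cell-permeant prosubstrate) were seeded at 600 cells/well, incubated 5 h at 37 C/5% CO2, then pinned with compounds in DMSO; nonlytic luminescence tracked viability during 40 h treatment.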

[10] = A CellTox Green Cytotoxicity Assay to monitor cytotoxicity in HEK293 cells - 40 hour (AID 1224871); also: nearly all actives have a fitted effect of over 45% in size
Outline: as §3

[11] = qHTS RealTime-Glo MT Cell Viability Assay in HepG2 cells - 8 hour (AID 1224873); also: nearly all actives have a fitted effect of over 55% in size
Outline: as §4

[12] = qHTS RealTime-Glo MT Cell Viability Assay in HEK293 cells - 40 hour (AID 1224874); conditions: RealTime-Glo luminescence; max response: stronger effect = lower value; also: nearly all actives have a fitted effect of over 50% in size
Outline: (§5)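 Luminescence, which tracks viable cell number through reduction of the prosubstrate to a NanoLuc substrate, was read over continuous 37 C culture. Cells (600/well) were premixed with reagent and rested 5 h before 23 nL of compound in DMSO was pinned.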

[13] = A CellTox Green Cytotoxicity Assay to monitor cytotoxicity in HEK293 cells - 24 hour (AID 1224875); also: nearly all actives have a fitted effect of over 45% in size
Outline: as §3

[14] = A CellTox Green Cytotoxicity Assay to monitor cytotoxicity in HepG2 cells - 16 hour (AID 1224876); also: nearly all actives have a fitted effect of over 45% in size
Outline: (§6)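 Real-time cytotoxicity: fluorescence of a cell-impermeant cyanine dye binding DNA of dead HepG2 cells, measured repeatedly (0–40 h) during compound exposure at 37 C. Cells seeded 600/well with reagent, dosed after 5 h.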

[15] = qHTS RealTime-Glo MT Cell Viability Assay in HepG2 cells - 32 hour (AID 1224877); also: nearly all actives have a fitted effect of over 55% in size
Outline: as §1

[16] = A CellTox Green Cytotoxicity Assay to monitor cytotoxicity in HepG2 cells - 24 hour (AID 1224878); also: nearly all actives have a fitted effect of over 45% in size
Outline: as §6

[17] = A CellTox Green Cytotoxicity Assay to monitor cytotoxicity in HepG2 cells - 40 hour (AID 1224879); also: nearly all actives have a fitted effect of over 40% in size
Outline: as §6

[18] = qHTS RealTime-Glo MT Cell Viability Assay in HEK293 cells - 0 hour (AID 1224880)
Outline: as §5

[19] = qHTS assay to identify small molecule antagonists of the estrogen related receptor (ERR) signaling pathway from Tox21 library (AID 1224848); also: nearly all actives have a fitted effect of over 50% in size
Outline: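 First, 2,000 ERR cells per well were plated and held 6 h at 37 C/5% CO2. Next, compounds in DMSO were pinned in and left 18 h at 37 C. Finally, ONE-Glo was added and luminescence read after 30 min at room temperature.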

[20] = qHTS RealTime-Glo MT Cell Viability Assay in HEK293 cells - 16 hour (AID 1224872)
Outline: as §2
% is scaled to controls: 0 for no effect and ±100 for the full control effect.

CCS(=O)(=O)C(C)(C)S(=O)(=O)CC
inactive: Potency [1] | Potency [2] | outcome [3] | Potency [4] | activity change, positive = activation [5] 3.77% [at 42.5 µM] | Potency [6] | Potency [7] | Potency [8] | Potency [9] | Potency [10] | Potency [11] | max response [12] 3.47% | Potency [13] | Potency [14] | Potency [15] | Potency [16] | Potency [17] | outcome [18]

COC(=O)c1c(C(F)F)nc(C(F)(F)F)c(C2=NCCS2)c1CC(C)C
inactive: Potency [1] | Potency [2] | outcome [3] | Potency [4] | Potency [19] | activity change, positive = activation [5] 1.38% | Potency [6] | Potency [7] | Potency [8] | Potency [9] | Potency [10] | Potency [20] | Potency [11] | max response [12] -16.3% | Potency [13] | Potency [14] | Potency [15] | Potency [16] | Potency [17] | outcome [18]

COc1cc(OC)nc(NC(=O)NS(=O)(=O)c2ncccc2OCC(F)(F)F)n1
inactive: Potency [1] | Potency [2] | outcome [3] | Potency [4] | Potency [19] | activity change, positive = activation [5] 9.4% | Potency [7] | Potency [8] | Potency [9] | Potency [10] | Potency [20] | Potency [11] | max response [12] 0.591% | Potency [13] | Potency [14] | Potency [15] | Potency [16] | Potency [17] | outcome [18]

O=NN1CCN(N=O)CC1
inactive: Potency [1] | Potency [2] | outcome [3] | Potency [4] | Potency [19] | activity change, positive = activation [5] 3% | Potency [7] | Potency [8] | Potency [10] | Potency [20] | Potency [11] | max response [12] -6.3% | Potency [14] | Potency [15] | Potency [16] | Potency [17] | outcome [18]

Cc1cc(C)nc(Nc2ccccc2)n1
inactive: Potency [1] | Potency [2] | outcome [3] | Potency [4] | Potency [19] | Potency [6] | Potency [7] | Potency [8] | Potency [9] | Potency [10] | Potency [20] | Potency [11] | max response [12] -2.72% | Potency [13] | Potency [14] | Potency [15] | Potency [16] | Potency [17] | outcome [18]

CCN(CC)CCOC(=O)C(C)(c1ccccc1)c1ccccc1
inactive: Potency [1] | Potency [2] | outcome [3] | Potency [4] | Potency [19] | activity change, positive = activation [5] 0.519% [at 42.5 µM] | Potency [6] | Potency [7] | Potency [8] | Potency [10] | Potency [20] | Potency [11] | Potency [14] | Potency [15] | Potency [17] | outcome [18]
